Among the test systems are HCT-15 colon; HT29 colon; SNB-75 CNS; SNB-19 CNS; U251 CNS; PC-3 prostate; SK-MEL-5 melanoma; UACC-62 melanoma; LOX IMVI melanoma; SK-MEL-28 melanoma; SK-MEL-2 melanoma; SN12C renal; UO-31 renal; TK-10 renal; ACHN renal; CAKI-1 renal; A498 renal; CCRF-CEM leukemia; MOLT-4 leukemia; EKVX NSCLC.
Holding throughout (assay): NCI-60 one-dose screen, 48 h (100 = growth as untreated, 0 = no growth, -100 = all killed)
Details in all cases: 10 µM unless noted

The structures appear in SMILES notation. “And” between values parts separate entries of the source, which are not always exact repeats. Equal values may be shown once. Compounds without any hit were thinned out: in the full panel of roughly 83,000, 20% have a hit.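 Testing used 96-well plates and a 48-hour single-concentration exposure. Example: -40 means 40% of the starting cells died.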 The source made the active and inactive calls. Rule for the calls: active = growth percent below 10; inactive = the rest.

`COc1ccc(-c2ccc(-c3ccc(C(=N)N)cn3)s2)cc1Cl`: the growth was -72.5% (active) in the experiment with HCT-15 colon; -52.6% (active) with HT29 colon; -98.4% (active) in the experiment with SNB-75 CNS; -73.9% (active) with SNB-19 CNS; -62.2% (active) in the experiment with U251 CNS; -80.9% (active) with PC-3 prostate. Also, the growth with SK-MEL-5 melanoma is -48.4% (active); in the experiment on UACC-62 melanoma it was -92.3% (active); in the experiment on LOX IMVI melanoma, -84.5% (active); in the experiment on SK-MEL-28 melanoma, -86.6% (active); with SK-MEL-2 melanoma it was -54% (active); with SN12C renal it was -81% (active). In addition, the growth was -89.9% (active) with UO-31 renal; -73.1% (active) in the experiment with TK-10 renal; -98.2% (active) in the experiment with ACHN renal; -98.4% (active) in the experiment on CAKI-1 renal; 99% (inactive) in the experiment on A498 renal; -36.1% (active) in the experiment with CCRF-CEM leukemia. For the same molecule, the growth with MOLT-4 leukemia is -31.5% (active).
As to `CCCCCCCCn1ccc2cc(NC(=O)CN3CCN(c4nc(C)cc(N5CCCCC5)n4)CC3)ccc21`, the growth in the experiment on HCT-15 colon was 73.2% (inactive); in the experiment on HT29 colon it was 57.4% (inactive); in the experiment on SNB-75 CNS, 87.6% (inactive); in the experiment with SNB-19 CNS, 94.3% (inactive); in the experiment on U251 CNS, 80.4% (inactive); in the experiment on PC-3 prostate, 71.8% (inactive). Also, the growth is 82.1% (inactive) in the experiment on SK-MEL-5 melanoma; 81.2% (inactive) in the experiment with UACC-62 melanoma; 103% (inactive) in the experiment with LOX IMVI melanoma; 94.6% (inactive) in the experiment on SK-MEL-28 melanoma; 114% (inactive) with SK-MEL-2 melanoma; 91.9% (inactive) in the experiment with SN12C renal. In addition, the growth in the experiment on UO-31 renal was 58.4% (inactive); with TK-10 renal, 98.5% (inactive); in the experiment with ACHN renal, 91.7% (inactive); in the experiment on CAKI-1 renal it was 86.8% (inactive); in the experiment with A498 renal, 104% (inactive); in the experiment with CCRF-CEM leukemia it was -43.6% (active). Further, the growth in the experiment on MOLT-4 leukemia is 0.667% (active).
Turning to `O=C(N/N=C/c1ccc(O)cc1O)c1cccc(Nc2ccnc(C(F)(F)F)c2)c1`, the growth is 27.3% (inactive) in the experiment with HCT-15 colon; 41.6% (inactive) in the experiment on HT29 colon; 32.2% (inactive) in the experiment on SNB-75 CNS; 35.5% (inactive) in the experiment with SNB-19 CNS; 32.1% (inactive) with U251 CNS; 61% (inactive) with PC-3 prostate. In addition, the growth in the experiment on SK-MEL-5 melanoma was 33.7% (inactive); in the experiment on UACC-62 melanoma, -8.61% (active); in the experiment on LOX IMVI melanoma, 13.7% (inactive); with SK-MEL-28 melanoma it was 31.1% (inactive); in the experiment with SK-MEL-2 melanoma, 60.7% (inactive); in the experiment with EKVX NSCLC, 28% (inactive). The growth with SN12C renal was 25% (inactive); with UO-31 renal, 34.7% (inactive); with TK-10 renal, 42.6% (inactive); in the experiment on CAKI-1 renal, 40.3% (inactive); with CCRF-CEM leukemia it was 6.22% (active); in the experiment with MOLT-4 leukemia, 12.2% (inactive).
Take `NCCOCCOc1ccccc1`: the growth in the experiment with HCT-15 colon is 104% (inactive); with HT29 colon, 97.6% (inactive); in the experiment on SNB-75 CNS, 106% (inactive); with SNB-19 CNS it was 106% (inactive); in the experiment with U251 CNS, 96.1% (inactive); with PC-3 prostate it was 90.5% (inactive). Besides, the growth in the experiment with SK-MEL-5 melanoma is 114% (inactive); in the experiment with UACC-62 melanoma, 102% (inactive); with LOX IMVI melanoma, 102% (inactive); in the experiment on SK-MEL-28 melanoma, 107% (inactive); with SK-MEL-2 melanoma, 101% (inactive); in the experiment on SN12C renal, 103% (inactive). Also, the growth was 86.8% (inactive) in the experiment with UO-31 renal; 90.9% (inactive) in the experiment on TK-10 renal; 106% (inactive) in the experiment on ACHN renal; 88.3% (inactive) in the experiment with CAKI-1 renal; 97.3% (inactive) with A498 renal; 91.9% (inactive) in the experiment with CCRF-CEM leukemia. Further, the growth with MOLT-4 leukemia is 101% (inactive).
Regarding `CC[C@@H]1NC(=O)[C@H]([C@H](O)[C@H](C)C/C=C/c2ccc(CN3C(=O)C(C)=C(C)C3=O)cc2)N(C)C(=O)[C@H](C(C)C)N(C)C(=O)[C@H](CC(C)C)N(C)C(=O)[C@H](CC(C)C)N(C)C(=O)[C@@H](C)NC(=O)[C@H](C)NC(=O)[C@H](CC(C)C)N(C)C(=O)[C@H](C(C)C)NC(=O)[C@H](CC(C)C)N(C)C(=O)CN(C)C1=O`, the growth with HCT-15 colon is 67.8% (inactive); in the experiment with HT29 colon, 64.9% (inactive); with SNB-75 CNS, 72.8% (inactive); in the experiment on SNB-19 CNS it was 76.1% (inactive); with U251 CNS, 71.2% (inactive); in the experiment on PC-3 prostate it was 39.8% (inactive). Besides, the growth was 60.5% (inactive) in the experiment with SK-MEL-5 melanoma; 73.3% (inactive) in the experiment with UACC-62 melanoma; 68.6% (inactive) in the experiment on LOX IMVI melanoma; 82.3% (inactive) with SK-MEL-28 melanoma; 81% (inactive) in the experiment with SK-MEL-2 melanoma; 83.9% (inactive) with SN12C renal. Besides, the growth with UO-31 renal is 57.3% (inactive); in the experiment with TK-10 renal it was 75% (inactive); in the experiment with ACHN renal, 74.7% (inactive); in the experiment on CAKI-1 renal, 86.3% (inactive); in the experiment with A498 renal, 54.2% (inactive); with CCRF-CEM leukemia, 63.6% (inactive). The growth in the experiment on MOLT-4 leukemia was 62.4% (inactive).
Turning to `OB(O)c1ccsc1-c1nc2ccc3[nH]ncc3c2c2c1CCCC2`, the growth with HCT-15 colon was 31.3% (inactive); in the experiment with HT29 colon it was 45.9% (inactive); in the experiment on SNB-75 CNS it was 35.2% (inactive); in the experiment with SNB-19 CNS it was 76.1% (inactive); with U251 CNS, 65.9% (inactive); with PC-3 prostate, 69.4% (inactive). The growth in the experiment on SK-MEL-5 melanoma was 57.6% (inactive); in the experiment on UACC-62 melanoma, 45.2% (inactive); in the experiment with LOX IMVI melanoma, 41.1% (inactive); with SK-MEL-28 melanoma, 72.8% (inactive); in the experiment on SK-MEL-2 melanoma it was 55.9% (inactive); in the experiment with SN12C renal, 56.4% (inactive). Besides, the growth was 38.3% (inactive) in the experiment on UO-31 renal; 48.7% (inactive) with TK-10 renal; 23.3% (inactive) with ACHN renal; 13.7% (inactive) in the experiment on CAKI-1 renal; -2.71% (active) in the experiment with A498 renal; 56.2% (inactive) in the experiment with CCRF-CEM leukemia. The growth in the experiment with MOLT-4 leukemia is 58.5% (inactive).
On to `O=C1/C(=C/c2ccccc2[N+](=O)[O-])Cc2ccccc21`, for which the growth in the experiment on HCT-15 colon is -56.9% (active) and 5.02% (active); in the experiment with HT29 colon, -44% (active) and -37.1% (active); in the experiment on SNB-75 CNS, 40.8% (inactive) and 43.5% (inactive); in the experiment with SNB-19 CNS, 93.7% (inactive) and 74.1% (inactive); with U251 CNS, 24.9% (inactive) and 32.7% (inactive); in the experiment with PC-3 prostate it was 27.2% (inactive) and 30.4% (inactive). For the same molecule, the growth in the experiment with SK-MEL-5 melanoma was 47.2% (inactive) and 69.5% (inactive); with UACC-62 melanoma, 29.5% (inactive) and 25.5% (inactive); in the experiment on LOX IMVI melanoma, -61.1% (active) and 5.09% (active); in the experiment with SK-MEL-28 melanoma it was 45.9% (inactive) and 4.22% (active); in the experiment on SK-MEL-2 melanoma it was 68.4% (inactive) and 80.5% (inactive); in the experiment with SN12C renal it was 20.3% (inactive) and 48.5% (inactive). In addition, the growth is -66.2% (active) and 25.9% (inactive) with UO-31 renal; -15.6% (active) and 21.2% (inactive) in the experiment with TK-10 renal; -23.9% (active) and -43.3% (active) with ACHN renal; -10.6% (active) and -9.61% (active) in the experiment with CAKI-1 renal; -18.3% (active) and 14.1% (inactive) with A498 renal; -0.132% (active) and 4.53% (active) in the experiment on CCRF-CEM leukemia. Moreover, the growth in the experiment with MOLT-4 leukemia is -1.54% (active) and 13.5% (inactive).
